Screening data from PubChem BioAssay.
A selection: hits, their analogues and other compounds. The true share with any hit is near 2.4%.
D2 PAM-1 = potentiates the human D2 dopamine receptor allosterically; P14416; DiscoveRx D2 beta-arrestin cells, luminescence, 90 min; 100% = 57 uM dopamine signal; potentiation, % (concentration not given with the values); 360,000 compounds, 0.23% hits; AID 624464; in the data active = potentiation above about 50%
Target sequence (P14416 whole entry, looked up): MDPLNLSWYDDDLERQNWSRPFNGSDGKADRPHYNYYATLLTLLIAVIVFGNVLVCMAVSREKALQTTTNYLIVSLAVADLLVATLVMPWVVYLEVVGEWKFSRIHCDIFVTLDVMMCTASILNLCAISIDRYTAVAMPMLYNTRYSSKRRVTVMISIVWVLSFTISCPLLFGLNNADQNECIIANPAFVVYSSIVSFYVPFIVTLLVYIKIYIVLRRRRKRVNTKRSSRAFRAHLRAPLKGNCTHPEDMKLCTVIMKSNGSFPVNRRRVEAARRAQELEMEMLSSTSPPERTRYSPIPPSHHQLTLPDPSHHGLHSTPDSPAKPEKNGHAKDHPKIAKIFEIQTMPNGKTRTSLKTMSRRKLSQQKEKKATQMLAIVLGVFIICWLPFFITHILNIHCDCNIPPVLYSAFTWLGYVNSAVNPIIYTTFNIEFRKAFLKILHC
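PathHunter D2 cells, attached overnight at 37 deg C, received compound in DMSO plus dopamine at EC20 (50 nM final) for 90 min at 37 deg C. Beta-arrestin recruitment was read as luminescence after 1 h with detection reagent at ambient temperature.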
D2 ag-1 = human D2 receptor agonism in beta-arrestin assay. P14416. DiscoveRx PathHunter D2 beta-arrestin, luminescence, 90 min; 100% = 57 uM dopamine signal. activation, % (no concentration beside the values). 360,000 compounds, 0.084% hits. AID 624465; in the data active = activation above about 40%
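DiscoveRx PathHunter D2 beta-arrestin cells (2,100/well) attached overnight, then compound-stimulated 90 min at 37 C in HBSS/10 mM HEPES/0.1% Tween-20 buffer; beta-galactosidase complementation read by luminescence after 1 h at ambient temperature. Dopamine 57 uM final (EC100) as control.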
D2 PAM-2 = positive allosteric modulators of human D2 dopamine receptor; HEK293 T-REx D2, calcium flux, EC20 dopamine potentiation; potentiation, % at 10 µM; P14416; 340,000 compounds, 0.34% hits; AID 485347;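 active = potentiation over 3 SD above the plate norm, cut at about 30% in these data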; note: 0% is about no effect
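Calcium flux readout, no-wash dye, 1 read/s. Inducible HEK293 Trex D2 line, overnight 30 C. Compound alone 180 s (agonist flags), then EC20 dopamine, another 180 s to score potentiation.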
D2 ag-2 = activates the human D2 dopamine receptor. 340,000 compounds, 0.53% hits. AID 485358. activation, % at 2 µM. P14416. HEK293 T-REx D2 cells, calcium flux agonist mode;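 active = activation over 3 SD above normal in the single-dose calcium agonist read, cut at about 30% in these data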; note: 0% is about no effect
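In this primary screen, compounds producing a positive calcium signal within 180 s of addition to tetracycline-induced, force-coupled HEK293 Trex D2 cells are flagged; cells are dye-loaded with a no-wash calcium kit beforehand.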
D2 antagonist = D2 dopamine receptor (human) antagonism. inhibition, % at 10 µM. P14416. AID 485344. HEK293 TREx D2 cells, calcium flux, dopamine EC80. 340,000 compounds, 2% hits; in the data active = inhibition above about 30%; inactive = below that, where a call was filed; note: 0% is about no effect
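Calcium flux kinetic readout in an inducible HEK293 TREx D2 line plated overnight at 30 C. After 180 s compound exposure, an EC80 dopamine challenge follows with another 180 s kinetic read to detect antagonism.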
* hit, by the source's call; . = no result shown.

SMILES | D2 PAM-1 | D2 ag-1 | D2 PAM-2 | D2 ag-2 | D2 antagonist
CC(=O)N1CCN(C(=O)c2ccc(Cl)c(S(=O)(=O)N3CCCCCC3)c2)CC1 | -6 | 1 | 7 | 1 | 32*
CCN1C(=O)c2ccccc2S(=O)c2ccc(C(=O)NCc3ccc(OC)cc3)cc21 (stereo unspecified) | -3 | 0 | -22 | -1 | 81*
Cc1cccc(NC(=S)NNC(=O)CCn2cc(C)cn2)c1 | -25 | -2 | 45* | 0 | -7
COc1ccc(OC)c(NC(=O)c2cc(C3CC3)nc3c2c(C)nn3-c2ccc(C)cc2)c1 | . | . | -3 | -1 | .
COC(=O)c1cc(OC)c(OC)cc1NC(=S)N1CCOCC1 | -10 | -3 | . | . | .
OC(c1cccnc1)c1nc(-c2ccc3c(c2)OCO3)cs1 (stereo unspecified) | -4 | -2 | . | . | .
CC1CCCC(C)N1C(=O)c1ccc(S(=O)(=O)NCc2ccco2)cc1 (stereo unspecified) | -6 | 0 | . | -3 | 37*
COc1ccc(CCNC(=O)CCn2cccc2)cc1OC | -7 | 1 | -9 | 0 | 1
COc1ccccc1C(c1c(O)cc(C)n(Cc2ccco2)c1=O)N1CCCCC1 (stereo unspecified) | . | . | -4 | -2 | .
CC(C)(C)C(=O)NC(=S)NNC(=O)c1ccncc1 | -2 | -1 | -7 | -1 | 12
CCOC(=O)/C(N=Nc1ccc2c(c1)OCO2)=C(\C)O | 4 | 2 | 119* | -1 | 8
CCCOc1ccccc1N/C(N)=N/c1nc(C)cc(C)n1 | -10 | 0 | -8 | 1 | 31*
CC[C@@H](NCCCn1cnc2c(SC)ncnc21)c1ccccc1 | . | 2 | . | . | .
CCOc1ccc(NC(=O)CCN2CCN(C)CC2)cc1 | -6 | 3 | 18 | 0 | -13
COc1ccc(SC[C@H](Cc2ccccc2)N2CC[C@@H](O)CCC2=O)cc1 | -6 | -1 | -7 | 0 | -1
COC(=O)COc1cccc2c(=O)n(CC(=O)N3CCCc4ccccc43)ccc12 | -5 | -5 | 7 | 0 | 31*
CCOC(=O)c1c(NC(=O)c2c(C(=O)O)cccc2[N+](=O)[O-])sc2c1CCCC2 | -7 | -4 | 17 | 2 | -8
COc1ccc(C(c2nnnn2C2CCCC2)N2CCC(C)CC2)cc1 (stereo unspecified) | -19 | -6 | 30* | -1 | -4
COCCCNC(=O)c1cc2c(=O)oc3ccc(C)cc3c2s1 | . | . | 14 | 0 | .
COc1cccc(-c2cc3c(-n4cccc4)ncnc3o2)c1 | -15 | -3 | 9 | -1 | 37*
COCCn1c(C)cc(C(=O)COC(=O)c2ccc(Cl)c(S(N)(=O)=O)c2)c1C | 12 | 2 | . | . | .
Cc1cc(C)c(C)c(OCCCCN(C)Cc2ccccc2)c1 | -4 | 2 | -19 | -1 | 31*
N#CC1=C(N)N2C(=C(C#N)C1c1cccc(Br)c1)Nc1ccccc12 (stereo unspecified) | 5 | 5 | -7 | 11 | 39*
Cc1ccsc1/C=N/NC(=O)c1ccc2ccccc2c1 | -17 | -2 | -21 | 0 | 41*
COc1cc(/C=N/N(C)C)ccc1OC(=O)c1cccs1 | -10 | 3 | 42* | -1 | -13
COc1cc([C@H]2[C@@H]3CCCC[C@]3(O)CCN2Cc2ccccc2F)ccc1O | -14 | -5 | 12 | 0 | -3
CCN1CCCC1CNC(=O)c1cc(NC(C)=O)c(N(C)C)cc1OC (stereo unspecified) | -18 | -1 | -19 | 0 | 69*
Fc1ccc(-c2csc(N3CCOCC3)n2)cc1 | -2 | -1 | 6 | -2 | -1
O=C(CSc1ncc(S(=O)(=O)c2ccc(Br)cc2)c(=O)[nH]1)NCc1ccc(Cl)cc1 | . | . | -6 | -1 | .
